# Results reported in PubChem BioAssay (Tox21).
# “And” between values parts separate entries of the source, which are not always exact repeats. Equal values may be shown once. The source made the active and inactive calls. Where a call stands in place of a potency, no number is given. Calls follow the shape of the dose curve; as a rule, active = well fitted activation curve with a large enough effect in the repeat runs; inconclusive = weak or mixed curves; inactive = flat fitted curve, though single readings scatter.
# Experiment: Caspase-3/7 induction in CHO-K1 cells by small molecules, qHTS assay (AID 1346980); also: nearly all actives have a fitted effect of over 15% in size
# Settings: CHO-K1 caspase-3/7 induction, Caspase-Glo luminescence, 17 h; series mostly up to 92.4 µM
# From the text: National Center for Advancing Translational Sciences [NCATS]
# NIH Chemical Genomics Center [NCGC]
# U.S. Environmental Protection Agency [EPA]
# National Institutes of Environmental Health Sciences [NIEHS]
# National Toxicology Program [NTP]
# Apoptosis is a process of programmed cell death and plays a central role in the development of multicellular organisms. It is a highly regulated process and induces cell death by activating caspases, which are the members of cysteine aspartic acid-specific protease (caspase) family. Caspases involved in apoptosis are classified by their mechanism of action as initiator caspases (caspase-2, -8, -9 and -10) and executioner caspases (caspase-3, -6, and -7). Inhibition of apoptosis results in number of cancers, autoimmune diseases, inflammatory diseases and viral infection. To identify small molecule compounds that induce apoptosis, a homogeneous, luminescent Caspase-Glo 3/7 assay was used. Wild type CHO-K1 cells were used to screen Tox21 libraries for identifying caspase-3/7 activity inducers.
# CHO-K1 cells were dispensed at 1,500 per well in 5uL of culture medium into white solid bottom 1536-well plates (Corning Life Sciences, Corning, NY) using a Multidrop Combi (Thermo Scientific, Waltham, MA) dispenser. The assay plates were incubated at 37 C and 5% CO2 for 5hr, and then 23nL of compounds dissolved in DMSO and positive control were transferred using a Pintool station (Wako, San Diego, CA). The assay plates were incubated at 37C and 5% CO2 for 17hr. For caspase-3/7 activity read, 4uL of Caspase-Glo 3/7 reagent (Promega Corporation, Madison, WI) was added to each well of the assay plates using Flying Reagent Dispenser (FRD, Aurora Discovery, San Diego, CA) and incubated the assay plates at room temperature for 30min. The luminescence signal was quantified using a ViewLux plate reader (Perkin Elmer, Shelton, CT).
# Potency is read from the fitted curve at half-maximal effect.
Compound,Potency,caspase-3/7 activation
CC[C@H](c1ccc(O)cc1)[C@@H](CC)c1ccc(O)cc1,inactive,
O=c1cccccc1O,inactive,
CSc1ccc(/C=C2/C(C)=C(CC(=O)O)c3cc(F)ccc32)cc1,inactive,
CCN1/C(=C/C=C/c2sc3ccccc3[n+]2CC)Sc2ccccc21,,0.607% [at 19 µM] (inactive)
CC(C)(C)CC(C)(C)c1ccc(OCCOCC[N+](C)(C)Cc2ccccc2)cc1,inactive,
O=S1(=O)CC(Cl)(Cl)C(Cl)(Cl)C1,0.486 µM (active),
Nc1nc2ccccc2n1Cc1ccc(F)cc1,inactive,
Oc1cccc(-c2c3nc(c(-c4cccc(O)c4)c4ccc([nH]4)c(-c4cccc(O)c4)c4nc(c(-c5cccc(O)c5)c5ccc2[nH]5)CC4)C=C3)c1,inactive,
COC(=O)c1cc(Cl)ccc1OC,inactive,
CC(NN)c1ccccc1 (stereo not given),,2.13% [at 19 µM] (inactive)
CCCN(CCC)C(=O)C(CCC(=O)OCCCN1CCN(CCOC(=O)Cc2c(C)n(C(=O)c3ccc(Cl)cc3)c3ccc(OC)cc23)CC1)NC(=O)c1ccccc1 (stereo not given),inactive,
CC(C)(C)c1ccc(C(=O)CCCN2CCC(OC(c3ccccc3)c3ccccc3)CC2)cc1,21.1 µM (active),
Clc1ccc2n[nH]nc2c1,inactive,
CCCCc1oc2ccc(NS(C)(=O)=O)cc2c1C(=O)c1ccc(OCCCN(CCCC)CCCC)cc1,inactive,
NNC(=O)c1cccc(C(=O)NN)c1,inactive,
CCCC/C=C/CCCCO,inactive,
NNc1nc(-c2ccccc2)cs1,inactive,
O=c1[nH]cnc2nc[nH]c12,inactive,
Cc1c(C)c2c(c(C)c1OC(=O)CCC(=O)O)CC[C@@](C)(CCC[C@H](C)CCC[C@H](C)CCCC(C)C)O2,inactive,
Cc1onc(-c2c(Cl)cccc2Cl)c1C(=O)N[C@@H]1C(=O)N2[C@@H]1SC(C)(C)[C@@H]2C(=O)O,inactive,

Compound,Potency,caspase-3/7 activation
CCCCCOc1ccccc1/C(=C\SC)n1ccnc1,inactive,
CS(=O)(=O)CCNCc1ccc(-c2ccc3ncnc(Nc4ccc(OCc5cccc(F)c5)c(Cl)c4)c3c2)o1,inactive,
CCCCCCCCCCCCc1ccc(O)cc1,54.5 µM (active),
CCCCCCCCOC(=O)c1ccc(O)cc1,inactive,
CC(=O)S[C@@H]1CC2=CC(=O)CC[C@]2(C)[C@H]2CC[C@@]3(C)[C@@H](CC[C@@]34CCC(=O)O4)[C@H]12,inactive,
CCOC(=O)O[C@]1(C(=O)OCCl)CC[C@H]2[C@@H]3CCC4=CC(=O)C=C[C@]4(C)[C@H]3[C@@H](O)C[C@@]21C,inactive,
Nc1ccc2cc(S(=O)(=O)O)cc(O)c2c1N=Nc1ccccc1C(F)(F)F,inactive,
C=CC(=O)OCC(CO)(COC(=O)C=C)COC(=O)C=C,2.44 µM (active) and 6.11 µM (active),
C/C=C(\C)C(=O)OCc1ccccc1,inactive,
NNc1nc(-c2ccc(N)cc2)cs1,inactive,
Cc1c(C)c2c(c(C)c1O)CCC(C)(COc1ccc(CC3SC(=O)NC3=O)cc1)O2 (stereo not given),inactive,
Cc1ccc(-n2nc(C(C)(C)C)cc2NC(=O)Nc2ccc(OCCN3CCOCC3)c3ccccc23)cc1,inactive,
CC(=O)OCC(C)OC(C)=O (stereo not given),inactive,
CCCC(C)c1ccccc1O (stereo not given),inactive,
Cc1cc(C2CCCCC2)n(O)c(=O)c1,inactive,
CC(C)(C)c1ccc(C(=O)O)cc1,inactive,
C=C(C)C(=O)OCC[N+](C)(C)C,inactive,
O=C(OCC1CO1)C1CCCCC1C(=O)OCC1CO1 (stereo not given),inactive,
CN1CCN(CCC(=O)N2c3ccccc3Sc3ccc(C(F)(F)F)cc32)CC1,inactive,
O=C(OC[C@H]1O[C@@H](OC(=O)c2cc(O)c(O)c(OC(=O)c3cc(O)c(O)c(O)c3)c2)[C@H](OC(=O)c2cc(O)c(O)c(OC(=O)c3cc(O)c(O)c(O)c3)c2)[C@@H](OC(=O)c2cc(O)c(O)c(OC(=O)c3cc(O)c(O)c(O)c3)c2)[C@@H]1OC(=O)c1cc(O)c(O)c(OC(=O)c2cc(O)c(O)c(O)c2)c1)c1cc(O)c(O)c(OC(=O)c2cc(O)c(O)c(O)c2)c1,,0.641% [at 19 µM] (inactive)
